From PubChem BioAssay
ATXN2 expr inh – ATXN2 expression inhibition. HEK-293 ATXN2-luciferase reporter, luminescence, 24 h. Potency, µM (series often up to 57 µM), without a hit: at the top dose activity change, negative = inhibition, usual class: inhibitors. actives 0.72% (n = 360,000); also: % is scaled to controls: 0 for no effect and ±100 for the full control effect; nearly all actives have a fitted effect of over 55% in size
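ATXN2-luciferase reporter cells (luciferase flanked by upstream and downstream ATXN2 gene portions) were treated 24 h at 37 °C with compounds at up to 57 uM. SteadyGlo luminescence gave expression; GF-AFC fluorescence gave viability.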
KB-3-1 cytotox – kills parental KB-3-1 adenocarcinoma cells. actives 1.4% (n = 400,000). AID 1347075. Potency, µM (highest dose often 46.1 µM), usual class: cytotoxic. KB-3-1 viability, CellTiter-Glo ATP luminescence, 72 h; also: % is scaled to controls: 0 for no effect and ±100 for the full control effect; nearly all actives have a fitted effect of over 60% in size
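72 h, 37 °C compound treatment of KB-3-1 parental cells; CellTiter-Glo added, 10 min, luminescence read. Data corrected against DMSO-only plates and normalized before curve fitting.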
KB-V1 MDR tox – KB-V1 MDR subline cytotoxicity. actives 3.4% (n = 400,000). KB-V1 MDR cells viability, CellTiter-Glo, 72 h. Potency, µM (series often up to 46.1 µM), usual class: cytotoxic. AID 1347076; also: % is scaled to controls: 0 for no effect and ±100 for the full control effect; nearly all actives have a fitted effect of over 60% in size
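In this primary screen, KB-V1 cells overexpressing P-gp are incubated with library compounds (lowest to highest concentration) for 72 h at 37 degrees C before a luminescent ATP viability read.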
HT1080 IDH1KD tx – toxicity to HT-1080 IDH1 knockdown cells (counter line); HT-1080 IDH1 knockdown viability, ATP luminescence, 48 h; actives 2% (n = 360,000); Potency, µM (top dose mostly 46.1 µM), for inactives: at the top dose activity, negative = toxicity, actives largely listed as cytotoxic;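 also: 0% = DMSO wells and -100% = cell-free medium wells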
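CellTiter-Glo luminescence after 48 h compound exposure at 37 degrees C of IDH1-knockdown HT-1080 cells in 5% FBS RPMI. %Activity scaled between DMSO wells and cell-free media wells, with curves fitted and assigned curve classes.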
HT1080NT lethal – kills 2HG-producing HT-1080-NT fibrosarcoma cells; Potency, µM (series often up to 46.1 µM), for inactives: at the top dose activity, negative = less viability, usual class: cytotoxic; actives 1.6% (n = 360,000); HT-1080-NT fibrosarcoma viability, CellTiter-Glo ATP luminescence, 48 h;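 also: NT is the 2HG producing partner of a matched IDH1 knockdown line; 0% = DMSO-treated cells and -100% = media-only wells without cells; nearly all actives have a fitted effect of over 55% in size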
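Toxicity toward the 2HG-producing NT line was scored as %Activity, normalised to DMSO and no-cell wells, from CellTiter-Glo luminescence after 48 hours' treatment.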
S2 tox – reduces viability in counter-screen for ATXN expression inhibitors | S2 cells (HEK-293 line with an ATXN2-luciferase reporter) viability, CellTiter-Fluor protease fluorescence, 24 h | Potency, µM (series often up to 56.7 µM), most hits filed as cytotoxic | actives 0.49% (n = 400,000); also: nearly all actives have a fitted effect of over 40% in size
* = called active by the depositor; i = inactive; ? = inconclusive; / = no result shown; [ ] = dose if it differs, or a comment. Rows were chosen to be rich in hits. Some 6.2% of all compounds tested hit in one or more screens of this group. Calls follow the shape of the dose curve; as a rule, active = well fitted curve in the direction sought with a large enough effect; inconclusive = small, poorly fitted or top-dose-only effect, or another doubt; inactive = no such curve, though single readings can be large; an effect the other way counts as inactive or inconclusive. Potency is read from the fitted curve at half-maximal effect.

SMILES | ATXN2 expr inh | KB-3-1 cytotox | KB-V1 MDR tox | HT1080 IDH1KD tx | HT1080NT lethal | S2 tox
COc1ccc(NC(=O)C2Cc3c(-c4ccc(Cl)cc4)ccnc3O2)cn1 (centres undefined) | ? | i | ? | ? | ? | 3.55µM*
CCN=C1S/C(=C\c2sccc2C)C(=O)N1CC | 37.6%[11.3 µM] | ? | 13µM* | 4.6% | 17.6% | i
N#Cc1c(-c2ccccc2)c(-c2ccccc2)nn(CC(=O)NNC(=O)Nc2ccc(Cl)cc2)c1=O | -28.9% | 18.4µM* | i | 5.8µM* | 6.51µM* | ?
O=C(N[C@@H]1CCC(=O)N(CC[C@H](Sc2ccc(Br)cc2)c2ccccc2)CC1)OCc1ccccc1 | -32.2% | ? | ? | -2.8% | -6.8% | ?
COc1ccc(CCn2c(C3CCCCC3)nc3c(c(=O)c4ccccc4n3C)c2=O)cc1 | / | ? | 18.4µM* | ? | ? | ?
O=C(N/N=C/c1cccs1)c1cc(C2CC2)nc2ccccc12 | ? | 18.4µM* | ? | ? | ? | i
CSc1ccccc1NC(=O)Nc1ccc(Cl)cc1 | ? | i | i | ? | 14.1µM* | i
CCOc1ccc(NC(=O)[C@@H](c2ccccc2)N2Cc3ccccc3C2=O)cc1 | -0.6% | i | i | / | / | ?
COC(=O)C1=CN(c2ccc(OC)cc2OC)C(N)=C(C#N)C1c1ccccc1F (centres undefined) | / | 1.46µM* | ? | 0.731µM* | 1.46µM* | /
O=C(N/N=C/c1cccc(Oc2ccccc2)c1)c1cccc(O)c1 | 8.3% | ? | i | 20.6µM* | ? | i
Oc1cc(NCCc2cccnc2)cc2cccnc12 | 39.8µM* | ? | ? | / | / | ?
Cc1ccc(S(=O)(=O)N(CCO)Cc2cc3ccc(C)c(C)c3[nH]c2=O)cc1 | -5.0% | i | 16.4µM* | -19.7% | -19.1% | i
CSc1ncccc1C(=O)NCCN1Cc2ccccc2OC(c2ccccc2F)C1 (centres undefined) | / | / | / | / | / | i
Nc1ccc2oc(-c3ccccc3Cl)cc(=O)c2c1O | 80.9% | 7.31µM* | ? | 4.8% | 5.3% | i
CN(C)S(=O)(=O)c1cccc(NC(=O)c2cc(-c3cccs3)nn2-c2ccccc2)c1 | 1.1% | i | 5.8µM* | 1.8% | 4.2% | i
CC(=O)ON(C(C)=O)c1ccc(/C=C2/C=Cc3ccccc32)cc1 | / | i | i | / | / | /
Nc1nc(=S)c2n[nH]nc2[nH]1 | / | ? | i | / | / | /
N#Cc1cccc(S(=O)(=O)N2CCN(c3nc(-c4cccs4)nc4ccccc34)CC2)c1 | / | / | / | 0.1% | 15.4% | /
COc1ccccc1-c1cc(C(=O)N/N=C/c2cccs2)c2ccccc2n1 | 62.4% | ? | i | ? | -28.2% | i
CCOC(=O)c1ccccc1NC(=O)N(C)CCc1c(C)nn(CC)c1C | 19.8% | i | i | / | / | ?
COc1ccc(NC(=O)c2ccccc2OCc2c(C)noc2C)cc1OC | 3.9% | i | ? | 7.1% | 3.7% | i
O=C(CSc1nnnn1-c1ccc(Cl)cc1)Nc1cccnc1Cl | -3.6% | i | 16.4µM* | 20.5% | 4.1% | ?
O=C(Cn1nc(-c2ccc(Cl)cc2)c2ccccc2c1=O)Nc1cccc(Br)c1 | 10.6% | i | i | / | / | i
Cc1ccc(NC(=O)NCC2CC2(Cl)Cl)cc1 (centres undefined) | 51.7% | i | i | 8.9% | 14.6% | i
Cc1ccc2c(c1)c1c(n2CC(O)CNC2CCCC2)CCCC1 (centres undefined) | / | ? | 20.6µM* | -13.5% | ? | 25.1µM*
SMILES | ATXN2 expr inh | KB-3-1 cytotox | KB-V1 MDR tox | HT1080 IDH1KD tx | HT1080NT lethal | S2 tox
CN(C)CCN(Cc1ccsc1)c1ccccn1 | 0.6% | / | / | / | / | i
COc1ccc(CCNC(=O)c2ccc3c(c2)ncn3-c2ccc(C(C)C)cc2)cc1OC | 25.1µM* | i | ? | / | / | ?
Cc1ccc(-n2cc(C(=O)OCc3ccc(Cl)cc3)c3ccccc3c2=O)cc1 | / | i | i | / | / | /
CCn1c(-c2ccccc2F)nc2cc(C(=O)NCc3ccc(C)o3)cc(NC(C)=O)c21 | / | / | / | / | / | i
COC(=O)c1ccc(-n2nnnc2SCC(=O)N2CCCCC2)cc1 | -3.4% | i | 20.6µM* | -15.3% | -5.3% | i
Cc1noc(C)c1COc1ccc(C(=O)N2CCN(S(=O)(=O)c3ccc(F)cc3)CC2)cc1 | 4.3% | i | 8.2µM* | -6.3% | -7.0% | i
Cc1cccc(NC(=S)N/N=C2/CCCCc3ccccc32)c1 | 21.0% | ? | 16.4µM* | -27.4% | -21.1% | i
CCN(C(=O)Cn1nnc2sc(-c3ccccc3)cc2c1=O)c1cccc(C)c1 | 4.4% | i | i | / | / | i
N#CC1=C(N)CCC1 | / | i | i | / | / | /
Cn1cc(C(=O)NCc2cccs2)c(=O)c2cc(S(=O)(=O)N3CCCC3)ccc21 | ? | i | 20.6µM* | -8.3% | -8.0% | ?
COc1ccc(N(CC(=O)NC2CCCC2)C(=O)Cn2nnc(-c3ccc(C)o3)n2)cc1 | -11.5% | i | ? | -21.4% | 0.6% | i
CC/C(=C(/CC)c1ccc(O)cc1)c1ccc(O)cc1 | ? | i | ? | 14.6µM* | ? | ?
CCn1c(C)c(C(C)=O)c(N2CCN(c3ccc(F)cc3)CC2)nc1=S | 0.0% | i | i | 9.1% | 14.3% | i
Cc1ccc(C(=O)O)cc1Nc1nc2ccccc2n2nnnc12 | 61.3% | i | i | / | / | i
CCN1CCN(c2nn3c(=O)c4ccccc4nc3c3ccccc23)CC1 | -22.6% | ? | ? | ? | ? | i
Cn1cc(C(=O)NC2CCCCC2)c(=O)c2cc(S(=O)(=O)N3CCCC3)ccc21 | 2.4% | i | 9.2µM* | 12.8% | 0.0% | i
CCCCC#Cc1cncc(C(=O)NN)c1 | ? | i | i | -19.2% | -11.3% | i
Cc1cc(C)c2nc(N3CCCC(C(=O)N4CCN(c5ncccn5)CC4)C3)sc2c1 (centres undefined) | ? | ? | 10.3µM* | 4.2% | 2.8% | i
Cc1ccccc1Cn1c(=O)n(CCCC(=O)NCc2ccco2)c(=O)c2ccccc21 | -8.2% | i | i | -1.1% | -17.0% | i
